Compound activity deposited in PubChem BioAssay by several laboratories.
Mtb UGM inh – inhibitors of M. tuberculosis UDP-galactopyranose mutase. P9WIQ1. purified UGM, fluorescence polarization probe displacement. inhibition, % at 10 µM. 320,000 compounds, 0.06% hits. AID 504406; in the data active = inhibition above about 10%, passing the limit was not always enough
Target sequence (P9WIQ1 whole entry, looked up): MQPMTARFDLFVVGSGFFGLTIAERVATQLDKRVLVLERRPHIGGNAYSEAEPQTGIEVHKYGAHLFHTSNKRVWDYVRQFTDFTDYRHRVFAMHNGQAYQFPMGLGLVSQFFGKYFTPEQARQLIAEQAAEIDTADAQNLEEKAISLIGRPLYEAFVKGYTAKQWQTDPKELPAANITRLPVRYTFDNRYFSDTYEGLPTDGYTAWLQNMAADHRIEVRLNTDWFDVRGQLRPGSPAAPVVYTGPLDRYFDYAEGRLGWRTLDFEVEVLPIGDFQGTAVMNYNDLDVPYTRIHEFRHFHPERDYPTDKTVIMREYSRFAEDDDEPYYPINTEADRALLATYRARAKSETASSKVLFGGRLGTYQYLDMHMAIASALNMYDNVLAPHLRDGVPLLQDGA
GDH-TPI counter – GDH-TPI coupled enzyme inhibition counter-screen; GDH-TPI coupled enzyme counterscreen, NADH absorbance; inhibition, % at 4.8 µM; 360,000 compounds, 1.2% hits; AID 588335; in the data active = inhibition above about 30%;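 also: 0% = DMSO wells and 100% = wells lacking the enzyme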
Mtb betalactam – beta-lactam sensitization of Mtb H37Rv; inhibition, % at 25 µM; M. tuberculosis H37Rv growth with meropenem, percent inhibition; 330,000 compounds, 0.27% hits; AID 434955; call rule not given here;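 also: growth measured after seven days incubation then overnight dye step; 0% = bacteria only wells and 100% = bacteria with antibiotic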
Mtb FBA inh – inhibits M. tuberculosis FBA enzyme. P9WQA3. purified M. tuberculosis FBA, fluorescence read-out. inhibition, % at 1 µM. 360,000 compounds, 2.3% hits. AID 588726; in the data active = inhibition above about 27%;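 also: 0% = vehicle and 100% = reference inhibitor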
Rv3671c protease – inhibitors of M. tuberculosis serine protease Rv3671c | inhibition, % at 5.96 µM | 320,000 compounds, 0.048% hits | P9WHR9 | AID 2606; in the data active = inhibition above about 38%;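 also: extracellular domain of Rv3671c used as enzyme; 0% = enzyme with DMSO and 100% = no enzyme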
* hit, by the source's call; . = no result shown; + = active, no number. Hits are enriched below; roughly 3.5% of the tested compounds scored in any of these assays.

SMILES	Mtb UGM inh	GDH-TPI counter	Mtb betalactam	Mtb FBA inh	Rv3671c protease
CC1CCCCN1C(=O)CSc1nc2c(c(=O)n(C)c(=O)n2C)n1C (configuration not stated)	0	-2	2	1	-6
COc1cc(OC)c(C(=O)/C=C/c2ccc(OCc3ccccc3)c(OC)c2)c(OC)c1	1	17	85	0	.
COC(=O)c1ccc(NC2=CC(=O)CC(C)(C)C2)cc1	0	44*	10	4	10
Cn1ncc2c(=S)nc(Cl)[nH]c21	.	19	.	1	.
CCCCOc1ncnc2c1[nH]c1ccc(OCC)cc12	-2	9	27	8	3
COc1ccc(OC)c(S(=O)(=O)Nc2c(C)n(C)n(-c3ccccc3)c2=O)c1	-1	-5	-14	-4	1
CN(C)c1ccc(/C=C/c2nnnn2-c2ccccc2)cc1	-3	41*	-5	-1	-9
CCn1c(SCC(=O)NC2CCCCC2)nc2c(c1=O)SCC2	-1	1	-2	0	-2
CN(C(=O)C1CCC(=O)N(C2CC2)C1)C1CCCCC1 (configuration not stated)	-1	1	6	0	-4
COCCCNc1ccn2nc(-c3ccccc3)cc2n1	.	7	.	21	.
CC(C)CC(N)c1csc(Nc2ccc(C(=O)NCCCO)cn2)n1 (configuration not stated)	.	34*	.	2	.
Cc1ccc(C2Oc3ccccc3C3=C2C(c2cccs2)n2ncnc2N3)cc1 (configuration not stated)	-1	6	78	3	-2
CC(=O)Nc1ccccc1-c1cccc2nccn12	.	6	.	125*	.
Nc1c(C(=O)c2ccccc2)oc2ccc([N+](=O)[O-])cc12	-2	34*	-2	3	-1
O=C(/C=C/c1ccc2c(c1)OCO2)c1ccc(O)cc1O	.	40*	.	-10	.
CNC(=O)C12CCC(C)(c3nc4cc(C)c(C)cc4nc31)C2(C)C (configuration not stated)	0	16	-3	3	-1
CCOc1ccc(NC(=O)CCC(=O)c2ccc(OC)cc2)cc1	1	16	96	-3	5
Cc1ccc(OCC(O)CN2CCOCC2)cc1 (configuration not stated)	-1	-4	-4	1	-3
CCOP(=O)(OCC)c1nc(-c2ccccc2)oc1N1CCCCC1	1	1	-1	+	-12
O=C(CCNS(=O)(=O)c1ccc(Br)cc1)N1CCN(c2ccccc2O)CC1	.	-14	-4	-2	6
COc1ccc2c(c1)[nH]c1c(C)nccc12	-3	7	10	151*	9
Cc1ccc(-c2cc(-c3ccccc3)nc(N)c2C#N)o1	-1	-2	-2	133*	-11
O=[N+]([O-])c1ccc(/C=N/Nc2ccccn2)cc1	2	13	19	-3	0
O=C(N/N=C/c1ccco1)c1cccc(NC(=O)c2ccccc2Cl)c1	2	32*	-7	-1	-12
O=C1CSC(=S)N1/N=C/c1cccnc1	1	57*	1	-4	-3
SMILES	Mtb UGM inh	GDH-TPI counter	Mtb betalactam	Mtb FBA inh	Rv3671c protease
COc1ccc(C(=O)N/C(=C\c2cn(C)c3ccccc23)C(=O)NCCCN2CCOCC2)cc1OC	-1	20	-2	6	-4
COCCn1c(C)cc(/C=C(\C#N)C(=O)OC(C)C(=O)Nc2ccc(NC(C)=O)cc2)c1C (configuration not stated)	-1	39*	-3	0	-3
O=[N+]([O-])c1cccc(/C=N/Nc2nc(NCc3ccccc3)nc(N3CCOCC3)n2)c1O	-1	8	93	-1	1
COC(=O)CNC(=O)COC(=O)c1ccc(OC)c([N+](=O)[O-])c1	-3	8	11	-1	2
C=CCNC(=O)c1cc2c(=O)n3ccccc3nc2s1	-2	12	4	+	5
CC1CCN(c2ccc3c(c2)S(=O)(=O)c2cccc(C(=O)NC[C@@H]4CCCO4)c2C3=O)CC1	0	-2	-3	-18	-17
COc1ccc2c(c1)C(=O)N(c1ccccc1C)C(=O)C2(C)C	1	2	-3	25	10
CC(Oc1ccc(Cl)cc1)C(=O)Nc1ccc(S(=O)(=O)Nc2nccs2)cc1 (configuration not stated)	1	3	-2	107*	-4
Cc1sc2ncnc(N3CCC(C(=O)Nc4nnc(SCc5ccccc5F)s4)CC3)c2c1C	-2	0	-1	138*	1
